Only some compounds are listed: those with a hit (about 3.6% of all), similar ones and a draw of the others.
HSP90 refold inh – HSP90 inhibitors, primary screen, cell lysate, luminescence; Heat shock protein HSP 90 (rabbit reticulocyte lysate; luciferase refolding); Rabbit reticulocyte lysate, luciferase refolding luminescence, 3 h; inhibition, % at 5.6 µM; 290,000 compounds, 0.91% hits; AID 1789, 2009;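 active = inhibition above the screen-wide mean plus 3 SD, computed separately per campaign, cut at about 16% in these data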;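 also: inhibitors lower the luminescence because luciferase stays unfolded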
CF NFkB block – inhibitors of PAF-induced NF-kB signaling, primary screen, cell-based, GFP fluorescence, uHTS. KKLEB NF-kB-GFP reporter, GFP fluorescence overnight. inhibition, % at 5 µM. 360,000 compounds, 0.86% hits. AID 588850, 2011;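 active = at least 50% inhibition at 5 µM, scaled per plate between neutral and stimulator controls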;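 also: PAF is a Pseudomonas aeruginosa culture filtrate used as stimulus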
LGR2 antag – inhibitors of bursicon-induced LGR2 CRE-luciferase signal, primary screen, cell-based, HEK293, CRE-luciferase reporter, bursicon stimulation; Drosophila bursicon receptor LGR2 (rickets); bursicon-stimulated, 4 h; inhibition, % at 9.99 µM; 380,000 compounds, 0.35% hits; AID 720647, 2013;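 active = drop in luminescence signal, shown as inhibition above about 50% in the replicate tests, limit read from the data, passing the limit was not always enough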;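 also: agonist challenge used bursicon conditioned medium at about half maximal strength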
Peg3 prom inh – Peg3 promoter-driven luciferase inhibitors, primary screen, cell-based, HeLa, luciferase luminescence; HeLa PEG-Prom luciferase reporter, overnight; inhibition, % at 20 µM; 360,000 compounds, 1.7% hits; AID 588405, 2011;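 active = inhibition of at least 50% at 20 µM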
KKLEB tox – cytotoxicity in KKLEB CF airway cells, primary screen, cytotoxicity control for CF NF-kB inhibitor project, cell-based, uHTS, fluorescence assay plates; KKLEB CF airway cells viability, ATPlite luminescence, overnight; stronger effect = lower value; cells stimulated with P. aeruginosa culture filtrate; activity change (cytotoxicity), % at 5 µM; 360,000 compounds, 0.36% hits;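 active = corrected activity change at or below -50% at 5 µM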
Mdm2-MdmX inh – inhibitors of human Mdm2-MdmX association, primary screen, cell-based, luminescence, split luciferase, SaOS-2, uHTS; inhibition, % at 8 µM; Protein Mdm4 (Homo sapiens) + E3 ubiquitin-protein ligase Mdm2 (Homo sapiens), …; AID 485346, 2010; 330,000 compounds, 3% hits; SaOS-2 split-luciferase Mdm2/MdmX complementation;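 active = inhibition of at least 50% at 8 µM in the primary screen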
Target sequence (O15151 whole entry, looked up): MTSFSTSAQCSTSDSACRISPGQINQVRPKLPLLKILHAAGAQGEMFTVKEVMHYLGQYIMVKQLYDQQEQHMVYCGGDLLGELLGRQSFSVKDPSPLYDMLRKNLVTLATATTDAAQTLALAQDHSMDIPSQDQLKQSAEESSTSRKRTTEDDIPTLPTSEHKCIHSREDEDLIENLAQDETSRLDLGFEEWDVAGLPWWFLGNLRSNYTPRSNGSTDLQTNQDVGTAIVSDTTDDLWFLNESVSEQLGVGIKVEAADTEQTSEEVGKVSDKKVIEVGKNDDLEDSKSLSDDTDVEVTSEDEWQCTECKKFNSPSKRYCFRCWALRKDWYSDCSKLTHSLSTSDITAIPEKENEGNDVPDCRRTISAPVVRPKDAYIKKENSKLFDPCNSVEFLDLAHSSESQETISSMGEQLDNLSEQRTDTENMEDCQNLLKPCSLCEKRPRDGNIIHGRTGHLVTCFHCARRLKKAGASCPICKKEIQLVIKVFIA
Target sequence (Q00987 whole entry, looked up): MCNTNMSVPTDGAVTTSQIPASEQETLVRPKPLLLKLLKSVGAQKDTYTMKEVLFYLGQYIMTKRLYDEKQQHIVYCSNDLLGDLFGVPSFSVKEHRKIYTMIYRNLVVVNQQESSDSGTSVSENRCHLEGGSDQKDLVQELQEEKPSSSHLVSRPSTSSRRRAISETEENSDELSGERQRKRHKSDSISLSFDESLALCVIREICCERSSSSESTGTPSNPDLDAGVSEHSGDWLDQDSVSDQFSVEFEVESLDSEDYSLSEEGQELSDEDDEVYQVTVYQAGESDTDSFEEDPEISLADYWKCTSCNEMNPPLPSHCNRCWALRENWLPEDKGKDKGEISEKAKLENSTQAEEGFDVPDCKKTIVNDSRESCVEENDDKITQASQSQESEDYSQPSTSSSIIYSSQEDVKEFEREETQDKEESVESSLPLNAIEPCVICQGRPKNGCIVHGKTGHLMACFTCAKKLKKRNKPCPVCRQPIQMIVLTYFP
Mdm2-MdmX conf – Mdm2-MdmX complex disruptors, retested hits, confirmation, luminescence, single concentration; shares compounds with Mdm2-MdmX inh; Mdm2-MdmX binding, luminescent assay; inhibition, % at 8 µM; 10,000 compounds, 55% hits; AID 489028, 2010; in the data active = inhibition above about 40%
FLuc counter – full-length luciferase signal inhibition, confirmation, counter-screen for Mdm2/MdmX interaction inhibitor project, cell-based, single concentration, SaOS-2; shares compounds with Mdm2-MdmX inh; SaOS-2 full-length luciferase counterscreen, luminescence; inhibition, % at 8 µM; 6,200 compounds, 77% hits; AID 504607, 2011;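 active = mean inhibition at 8 µM reaching about 37%, which flags the compound as non-specific, limit read from the data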;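 also: p53-null SaOS-2 cells with luciferase driven by a doxycycline-inducible promoter; compound on cells about two nights before reading with doxycycline added after day one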
A number is an active result; 0 = inactive; - = no result given.

SMILES | HSP90 refold inh | CF NFkB block | LGR2 antag | Peg3 prom inh | KKLEB tox | Mdm2-MdmX inh | Mdm2-MdmX conf | FLuc counter
C[N+](C)(C)CC1CCCc2ccccc2C1=O (centres undefined) | - | 0 | 0 | 0 | 0 | - | - | -
N#CC1=C(N)Oc2c(c(=O)sc3ccccc23)C1c1cccnc1 (centres undefined) | 0 | 0 | 0 | 0 | 0 | 52 | 60 | 56
COc1ccc(-n2c(/C=C/c3ccc(O)cc3)nc3ccccc3c2=O)cc1 | 0 | 0 | 0 | 0 | 0 | 50 | 0 | -
COc1ccc(CCNC(=O)c2c(N)n(CCN3CCOCC3)c3nc4ccccc4nc23)cc1OC | 0 | 0 | - | 0 | 0 | 54 | 0 | -
Cc1nn(Cc2ccc(Cl)cc2Cl)c(Cl)c1C(=O)O | 0 | 0 | 0 | 0 | 0 | 0 | - | -
COc1ccc2c(c1)C13CCCC[C@@H]1C(C2)N(C)CC3 (some centres undefined) | - | 0 | 0 | 0 | 0 | 51 | 0 | -
COc1ccc(-[n+]2c(-c3ccccc3)cc(-c3ccccc3)cc2-c2ccccc2)cc1 | - | - | 0 | - | - | 87 | 88 | 0
COc1ccc2c(c1O)[C@]13CCN(C)[C@H](C2)[C@@H]1CCC(=O)C3 | 0 | 0 | 0 | 0 | 0 | 0 | - | -
C[C@H]1CCC/C=C/[C@@H]2C[C@H](O)C[C@H]2[C@H](O)/C=C/C(=O)O1 | - | 76 | 0 | 0 | 0 | 97 | 98 | 48
CN1[C@@H]2Cn3c(cccc3=O)[C@H]1[C@@H](C(=O)NCC1CC1)[C@@H]2CO | - | - | 0 | - | - | - | - | -
CCOc1ccc(-c2cc(C)[n+](CCc3ccc(OC)c(OC)c3)c(-c3ccc(OCC)cc3)c2)cc1 | 0 | 0 | 0 | 59 | 0 | 81 | 61 | 0
CCCN1[C@@H]2c3ccc(-c4ccccc4)c(=O)n3C[C@H]1[C@H](CO)[C@H]2C(=O)OC | - | - | 0 | - | - | - | - | -
Oc1ccc(-[n+]2c(-c3ccccc3)cc(-c3ccccc3)cc2-c2ccccc2)cc1 | - | 0 | 103 | 86 | 0 | 98 | 71 | 59
COC(=O)[C@@H]1[C@@H](CO)[C@@H]2Cn3c(ccc(-c4ccccc4F)c3=O)[C@H]1N2C(=O)C1CC1 | - | - | 0 | - | - | - | - | -
CCCCCn1c(N)c(C(=O)NCCN2CCOCC2)c2nc3ccccc3nc21 | 0 | 0 | - | 0 | 0 | 0 | - | -
COC(=O)[C@@H]1[C@@H](CO)[C@@H]2Cn3c(ccc(/C=C/c4ccccc4)c3=O)[C@H]1N2CC1CCCC1 | - | - | 0 | - | - | - | - | -
O=C1NC(=S)N(Cc2ccco2)C(=O)/C1=C\c1cccs1 | 0 | - | - | - | - | - | - | -
O=C([O-])c1ccc(-[n+]2c(-c3ccccc3)cc(-c3ccccc3)cc2-c2ccccc2)cc1 | - | 0 | 0 | 0 | 0 | 0 | - | -
COC(=O)C[C@@H]1CC[C@H]2NC[C@H](O)COC[C@@H]2O1 | - | - | 0 | - | - | - | - | -
COc1ccc(-c2ccc([C@H]3[C@@H](CO)N4CCCCN(C(=O)Cc5ccncc5)C[C@H]34)cc2)cc1 | - | - | 0 | - | - | - | - | -
CCCCCCn1c(N)c(C(=O)NCCN2CCOCC2)c2nc3ccccc3nc21 | 0 | 0 | - | 0 | 0 | 58 | 0 | -
C[CH2][Hg][S]c1ccccc1C(=O)O | - | 86 | 96 | 94 | -89 | 100 | 100 | 52
COC(=O)[C@@H]1[C@@H](CO)[C@@H]2Cn3c(ccc(-c4ccccc4)c3=O)[C@H]1N2CC1CC1 | - | - | 0 | - | - | - | - | -
CCCCCCC(=O)N/N=C/c1c(O)n(CCc2ccccc2)c(=O)[nH]c1=O | 0 | 0 | 0 | 0 | 0 | 59 | 0 | -
COc1ccc(OC(=O)N(C)C[C@@H]2OCc3ccccc3-c3c(n(C)c4ccccc34)C(=O)N([C@@H](C)CO)C[C@H]2C)cc1 | - | - | 0 | - | - | - | - | -
SMILES | HSP90 refold inh | CF NFkB block | LGR2 antag | Peg3 prom inh | KKLEB tox | Mdm2-MdmX inh | Mdm2-MdmX conf | FLuc counter
N#Cc1ccc(-c2ccc([C@H]3[C@H](CO)N4CCCCN(C(=O)Cc5ccccc5)C[C@@H]34)cc2)cc1 | - | - | 0 | - | - | - | - | -
COC(=O)[C@@H]1[C@@H](CO)[C@@H]2Cn3c(ccc(-c4cccc(OC)c4)c3=O)[C@H]1N2C(=O)c1ccccc1F | - | - | 0 | - | - | - | - | -
S=C=Nc1cccc(C2(N3CCCCC3)CCCCC2)c1 | - | 0 | 0 | 64 | 0 | 69 | 0 | -
CCn1c(O)c(N=Nc2cccc(S(=O)(=O)N3CCOCC3)c2)c(=O)n(CC)c1=S | 0 | 0 | 0 | 0 | 0 | 0 | - | -
Cc1cc(-c2ccccc2)cc(-c2ccccc2)[n+]1CCc1ccccc1 | - | 0 | 0 | 0 | 0 | 61 | 0 | -
Cc1cc(O)c2c(c1)C(=O)C13C(=C2O)C(=O)[C@H]2[C@@H](O)[C@@H]1[C@H]1[C@H](O)[C@@H]3C(=O)C3=C(O)c4c(O)cc(C)cc4C(=O)C312 (some centres undefined) | - | 79 | - | 0 | 0 | 86 | 61 | 0
NC(N)=N/N=C/c1cn(-c2ccccc2)nc1-c1cccs1 | 0 | 0 | 106 | 106 | 0 | 99 | 94 | 57
O=C(O)[C@@H]1[C@@H](CO)[C@@H]2Cn3c(ccc(-c4cccnc4)c3=O)[C@H]1N2S(=O)(=O)c1ccccc1F | - | - | 0 | - | - | - | - | -
CC(C)(C)c1cc([N+](=O)[O-])cc(C(C)(C)C)c1O | 0 | - | 0 | - | - | 88 | 0 | -
CCn1c(O)c(N=Nc2ccc(S(=O)(=O)N3CCOCC3)cc2)c(=O)n(CC)c1=S | 0 | 0 | 0 | 0 | 0 | 58 | 0 | -
CCCCCCC(=O)N/N=C/c1c(O)n(C2CC2)c(=S)[nH]c1=O | 0 | 0 | 0 | 0 | 0 | 0 | - | -
COc1ccc(CNCCc2ccccc2F)c(OC)c1C | 0 | 0 | 0 | 0 | 0 | 0 | - | -
COC(=O)[C@@H]1[C@@H](CO)[C@@H]2Cn3c(ccc(C4=CCCC4)c3=O)[C@H]1N2C(=O)CC1CC1 | - | - | 0 | - | - | - | - | -
C/C=C(\C)C(=O)N[C@@H](c1ccccc1)[C@@H](O)C(=O)O[C@H]1C[C@@]2(O)[C@@H](OC(=O)c3ccccc3)C3[C@](C)(C(=O)[C@H](O)C(=C1C)C2(C)C)[C@@H](O)C[C@H]1OC[C@@]31OC(C)=O (some centres undefined) | 0 | 0 | 0 | 0 | 0 | 53 | 65 | 41
N=c1c2c(n(Cc3ccc(Cl)cc3Cl)c3c1CCC3)CCCC2 | 0 | 0 | - | 0 | 0 | 82 | 0 | 59

Screening data: PubChem BioAssay, several laboratories
